Measured values reported in PubChem BioAssay (NCI).
Values joined by “and” are separate entries in the source; they are usually repeats but may differ in a detail not shown here. Identical values can stand only once. This is part of a sample that, as a whole, favours compounds with a hit. Of some 83,000 tested, about 20% had one in any assay.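 A percent growth of 40 corresponds to 60% growth inhibition; 0 means no net growth; -100 means all cells died. Active threshold: below 10.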 Active and inactive are the calls of the source.

Legend:
Assay in all cases: NCI-60 one-dose screen, 48 h (100 = growth as untreated, 0 = no growth, -100 = all killed)
Settings in all cases: 10 µM unless noted
MCF7 breast = system: MCF7 breast
NCI/ADR-RES ovarian = system: NCI/ADR-RES ovarian
T-47D breast = system: T-47D breast
MDA-MB-435 melanoma = system: MDA-MB-435 melanoma
SW-620 colon = system: SW-620 colon
HCT-116 colon = system: HCT-116 colon
HCC-2998 colon = system: HCC-2998 colon
KM12 colon = system: KM12 colon
BT-549 breast = system: BT-549 breast

| SMILES | growth (MCF7 breast) | growth (NCI/ADR-RES ovarian) | growth (T-47D breast) | growth (MDA-MB-435 melanoma) | growth (SW-620 colon) | growth (HCT-116 colon) | growth (HCC-2998 colon) | growth (KM12 colon) | growth (BT-549 breast) |
| --- | --- | --- | --- | --- | --- | --- | --- | --- | --- |
| CCOC(=O)c1c(SC)nc(-c2ccc(Cl)cc2)sc1=N | -8.27% [100 µM] (active) and 5.36% [100 µM] (active) |  |  |  |  |  |  |  |  |
| Cc1c2ccncc2c(C)c2c1[nH]c1ccccc12 | -15.9% (active) | -46.9% (active) | -56.1% (active) | -89.6% (active) | -64.1% (active) | -57% (active) | -96.8% (active) | -69.3% (active) |  |
| CN1[C@@H](CC(=O)c2ccccc2)CCC[C@H]1CC(=O)c1ccccc1 | 93.3% (inactive) | 99% (inactive) | 103% (inactive) | 97.5% (inactive) | 112% (inactive) | 101% (inactive) | 126% (inactive) | 110% (inactive) |  |
| CCN1C(=O)CC(=O)N(CC)C1=S | 100% (inactive) | 73.9% (inactive) | 98.1% (inactive) |  | 108% (inactive) | 93.8% (inactive) |  | 106% (inactive) | 94.5% (inactive) |
| CCCCOC(N)=O | 114% (inactive) | 106% (inactive) | 102% (inactive) | 110% (inactive) | 113% (inactive) | 98.4% (inactive) |  | 106% (inactive) |  |
| NNC(=S)N/N=C(\C(=O)Nc1cccc(O)c1)C1C(=O)NC(=S)NC1=O | 95.1% [100 µM] (inactive) and 87.3% [100 µM] (inactive) |  |  |  |  |  |  |  |  |
| Cc1cc(N)ccc1N | 92.2% (inactive) | 105% (inactive) |  | 116% (inactive) | 96.6% (inactive) | 91.8% (inactive) | 93.2% (inactive) | 104% (inactive) | 90.4% (inactive) |
| O=S(=O)(c1ccc(O)cc1)c1ccccc1O | 104% (inactive) |  | 102% (inactive) | 110% (inactive) | 106% (inactive) |  |  | 107% (inactive) |  |
| COC12CC3(C)C(C4=CC(=O)OC4)CCC3(O)C3CCC4=CC(=O)CCC4(CO1)C32 (centres undefined) | 98.1% (inactive) | 113% (inactive) | 116% (inactive) | 106% (inactive) | 105% (inactive) | 101% (inactive) | 131% (inactive) | 114% (inactive) |  |
| CCOC(=O)C1C(c2ccco2)C2(C#N)C(=N)OC1(C)C2(C#N)C#N (centres undefined) | 45.1% [100 µM] (inactive) and 0.896% [100 µM] (active) |  |  |  |  |  |  |  |  |
| CC1=CC(=O)CCC12CCOC2=O (centres undefined) | 97.4% (inactive) | 94.7% (inactive) |  | 95.5% (inactive) | 98.6% (inactive) | 102% (inactive) | 102% (inactive) | 104% (inactive) | 90.5% (inactive) |
| Nc1c(Cl)c(Cl)nc(C(=O)O)c1Cl | 95.2% (inactive) | 101% (inactive) | 101% (inactive) |  | 99.1% (inactive) | 97.3% (inactive) | 95.7% (inactive) | 101% (inactive) |  |
